Results on 13 compounds are retold here after PubChem BioAssay (Tox21).

The structures appear in SMILES notation. Where “and” joins values, the source holds several entries; their conditions need not be identical. Identical values can stand only once. More than one record can exist for a structure, and the calls need not agree. Calls of active or inactive are those of the source. Unless noted, calls follow the shape of the dose curve; as a rule, active = well fitted curve in the direction sought with a large enough effect in the repeat runs; inconclusive = weak or mixed curves; inactive = no such curve, though single readings can be large; an effect the other way counts as inactive or inconclusive.

For assay [1], the system named is thyroid hormone receptor (rat, GH3 cells). Nature of the assay: qHTS assay to identify small molecule agonists of the thyroid receptor (TR) signaling pathway (AID 743066; calls by dose curve).
Assay [2] is described as follows: qHTS assay to identify small molecule antagonists of the estrogen receptor alpha (ER-alpha) signaling pathway - cell viability counter screen (AID 743074; calls by dose curve;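 also: HEK293 cells carrying ER-alpha-UAS-bla reporter stimulated with 17beta-estradiol; nearly all actives have a fitted effect of over 45% in size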; also: potency is read from the fitted curve at half-maximal effect).
The nature of assay [3]: qHTS assay to identify small molecule antagonists of the estrogen receptor alpha (ER-alpha) signaling pathway using the BG1 cell line - cell viability counter screen (AID 743081).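 Also: compound given together with 17beta-estradiol as the ER stimulus; nearly all actives have a fitted effect of over 45% in size.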 Also: potency is read from the fitted curve at half-maximal effect.
The target in a further assay is Aromatase (Homo sapiens) (UniProt P11511). Nature of the assay: qHTS assay to identify aromatase inhibitors (AID 743083). Also: nearly all actives have a fitted effect of over 55% in size. Also: potency is read from the fitted curve at half-maximal effect.
A short description of assay [4]: qHTS assay to identify aromatase inhibitors - cell viability counter screen (AID 743084).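 Also: cells stimulated with testosterone during compound exposure; nearly all actives have a fitted effect of over 55% in size.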 Also: potency is read from the fitted curve at half-maximal effect.
Assay [5] deals with Aryl hydrocarbon receptor (Homo sapiens) (UniProt P35869). Nature of the assay: qHTS assay to identify small molecule that activate the aryl hydrocarbon receptor (AhR) signaling pathway (AID 743085). Also: nearly all actives have a fitted effect of over 15% in size. Also: potency is read from the fitted curve at half-maximal effect.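 As to activation: HG2L7.5c1 human HepG2 liver cells with stably integrated DRE-driven firefly reporter; series mostly up to about 70 µM.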 The procedure, abridged: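 Steps: seed HepG2-AhR-luc cells; allow 5 h at 37C; pin-transfer test compound or vehicle; incubate 24 h at 37C; add viability dye (30 min, 37C) and read fluorescence; add luciferase substrate (30 min, RT) and read luminescence.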

The nature of assay [6]: qHTS assay to identify small molecule that activate the aryl hydrocarbon receptor (AhR) signaling pathway - cell viability counter screen (AID 743086). Also: nearly all actives have a fitted effect of over 45% in size. Also: potency is read from the fitted curve at half-maximal effect. The procedure, abridged:
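Cytotoxicity counter screen: CellTiter-Fluor signal (30 min, 37 C) in 4000 HepG2 cells/well carrying the DRE-luciferase reporter, following 24 h compound exposure at 37 C.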
For orientation: In qHTS, concentration-response curves come from the screen itself.

Assay [7] has as its target Peroxisome proliferator-activated receptor gamma (Homo sapiens) (UniProt P37231). In words: qHTS assay to identify small molecule agonists of the peroxisome proliferator-activated receptor gamma (PPARg) signaling pathway (AID 743094; active = well fitted activation curve with a large enough effect in the signal ratio in the repeat runs, not every such curve was filed as active; inconclusive = weak or mixed curves, or effect the other way; inactive = no such curve, though single readings can be large or run the other way; the % refers to the signal ratio). The procedure, abridged:
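Agonism was assessed in a beta-lactamase reporter system, HEK293H cells with a stably integrated UAS-bla construct under PPARg control; the 17 h treatment at 37C preceded a 1 h room-temperature FRET substrate read.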

Assay [8] has the same target. Nature of the assay: qHTS assay to identify small molecule antagonists of the peroxisome proliferator-activated receptor gamma (PPARg) signaling pathway (AID 743191; calls by dose curve; also: series mostly up to about 63 µM; nearly all actives have a fitted effect of over 30% in size). The procedure, abridged: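 Beta-lactamase reporter under UAS control in HEK293H PPARg-bla cells; compound treatment 17 h at 37C. Read-out: fluorescence intensity after 1 h room-temperature incubation with LiveBLAzer B/G FRET substrate.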

The nature of assay [9]: qHTS assay to identify small molecule antagonists of the peroxisome proliferator-activated receptor gamma (PPARg) signaling pathway - cell viability counter screen (AID 743194). Also: nearly all actives have a fitted effect of over 55% in size. Also: potency is read from the fitted curve at half-maximal effect. The procedure, abridged: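 Viability was measured as CellTiter-Glo luminescence in GeneBLAzer PPARg UAS-bla HEK293H cells. These cells had been exposed 17 h at 37 C to compounds together with rosiglitazone at 50 nM final, with the beta-lactamase readout taken in the same wells.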

Assay [10] can be described thus: qHTS assay for small molecule agonists of the antioxidant response element (ARE) signaling pathway (AID 743202; active = well fitted activation curve with a large enough effect in the signal ratio in the repeat runs, not every such curve was filed as active; inconclusive = weak or mixed curves, or effect the other way; inactive = no such curve, though single readings can be large or run the other way; the % refers to the signal ratio). The procedure, abridged: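 After 16 hours of compound treatment at 37 C, HepG2 cells with a stably integrated ARE-driven beta-lactamase reporter were loaded 2 hours at room temperature with LiveBLAzer B/G FRET substrate and fluorescence intensity measured.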

Assay [11] is described as follows: qHTS assay for small molecule agonists of the antioxidant response element (ARE) signaling pathway - cell viability counter screen (AID 743203; calls by dose curve; also: nearly all actives have a fitted effect of over 55% in size; also: potency is read from the fitted curve at half-maximal effect). The procedure, abridged: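 ATP content via CellTiter-Glo luminescence served as the viability measure. Cells: ARE-bla HepG2, 2,000 per well. Exposure: 16 hrs, 37C/5% CO2.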
Assay [12] in a line: qHTS assay for small molecule activators of the heat shock response signaling pathway - cell viability counter screen (AID 743209). Also: nearly all actives have a fitted effect of over 50% in size. Also: potency is read from the fitted curve at half-maximal effect. The procedure, abridged:
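Compounds dissolved in DMSO were added to overnight-plated HSE-bla HeLa cells and left 5 h at 37 C. Cell viability was quantified by luminescence using CellTiter-Glo.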

Assay [13] can be described thus: qHTS assay for small molecule activators of the heat shock response signaling pathway (AID 743210; active = well fitted activation curve with a large enough effect in the signal ratio in the repeat runs, with a control signal flat, not every such curve was filed as active; inconclusive = weak or mixed curves; the % refers to the signal ratio; also: potency is read from the fitted curve at half-maximal effect; as to activation: series mostly up to about 63 µM). The procedure, abridged:
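Compound exposure lasted 5 h at 37 C in HeLa cells carrying a heat-shock-element-driven beta-lactamase reporter. Read-out: fluorescence intensity after 2.5 h room-temperature loading with LiveBLAzer B/G FRET substrate.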

Assay [14] in a line: qHTS assay to identify small molecule agonists of the peroxisome proliferator-activated receptor delta (PPARd) signaling pathway - cell viability counter screen (AID 743211). Also: nearly all actives have a fitted effect of over 55% in size. Also: potency is read from the fitted curve at half-maximal effect. The procedure, abridged:
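Viability of GeneBLAzer PPARd UAS-bla HEK293H cells was assessed after 17 h compound incubation at 37C, using CellTiter-Glo reagent added after the reporter read and luminescence recorded 30 min later.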

Assay [15] is described as follows: qHTS assay to identify small molecule antagonists of the thyroid receptor (TR) signaling pathway (AID 743065). The procedure, abridged:
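Antagonism measured as loss of luciferase signal in GH3 cells stably carrying a TRE-luciferase reporter, co-treated with compound and T3 (1 nM final) for 23.5 h at 37 C. Viability was read in the same well by CellTiter-Fluor.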

Assay [16] concerns the target Estrogen receptor (Homo sapiens) (UniProt P03372). Nature of the assay: qHTS assay to identify small molecule antagonists of the estrogen receptor alpha (ER-alpha) signaling pathway (AID 743069; active = well fitted curve in the direction sought with a large enough effect in the signal ratio in the repeat runs, not every such curve was filed as active; inconclusive = weak or mixed curves, or effect the other way; inactive = no such curve, though single readings can be large or run the other way; the % refers to the signal ratio; also: potency is read from the fitted curve at half-maximal effect). The procedure, abridged:
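Antagonist mode: compounds in DMSO were co-added with 17beta-estradiol to ER-alpha-bla HEK293 cells (2% charcoal-stripped serum) and left 18 h at 37C. Reporter inhibition was measured as FRET fluorescence after 2 h LiveBLAzer substrate at room temperature.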

Assay [17] has the same target. In words: qHTS assay to identify small molecule agonists of the estrogen receptor alpha (ER-alpha) signaling pathway (AID 743075; calls by dose curve;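 also: HEK293 GripTite cells with ER-alpha and UAS-driven beta-lactamase reporter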; also: potency is read from the fitted curve at half-maximal effect).
The target is the same in assay [18]. In words: qHTS assay to identify small molecule agonists of the estrogen receptor alpha (ER-alpha) signaling pathway using the BG1 cell line (AID 743079). Also: nearly all actives have a fitted effect of over 20% in size. Also: potency is read from the fitted curve at half-maximal effect.
Assay [19] in a line: qHTS assay to identify small molecule antagonists of the estrogen receptor alpha (ER-alpha) signaling pathway using the BG1 cell line (AID 743080; calls by dose curve; also: nearly all actives have a fitted effect of over 25% in size; also: potency is read from the fitted curve at half-maximal effect). The procedure, abridged: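 Antagonist mode: compounds in DMSO were pinned onto BG1-Luc-4E2 cells alongside 17beta-estradiol agonist, incubated 21.5 h, and ERE-driven luciferase measured with ONE-Glo. Cytotoxicity was multiplexed using CellTiter-Fluor fluorescence.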

Chain of Aryl hydrocarbon receptor (Homo sapiens) (P35869 whole entry, looked up): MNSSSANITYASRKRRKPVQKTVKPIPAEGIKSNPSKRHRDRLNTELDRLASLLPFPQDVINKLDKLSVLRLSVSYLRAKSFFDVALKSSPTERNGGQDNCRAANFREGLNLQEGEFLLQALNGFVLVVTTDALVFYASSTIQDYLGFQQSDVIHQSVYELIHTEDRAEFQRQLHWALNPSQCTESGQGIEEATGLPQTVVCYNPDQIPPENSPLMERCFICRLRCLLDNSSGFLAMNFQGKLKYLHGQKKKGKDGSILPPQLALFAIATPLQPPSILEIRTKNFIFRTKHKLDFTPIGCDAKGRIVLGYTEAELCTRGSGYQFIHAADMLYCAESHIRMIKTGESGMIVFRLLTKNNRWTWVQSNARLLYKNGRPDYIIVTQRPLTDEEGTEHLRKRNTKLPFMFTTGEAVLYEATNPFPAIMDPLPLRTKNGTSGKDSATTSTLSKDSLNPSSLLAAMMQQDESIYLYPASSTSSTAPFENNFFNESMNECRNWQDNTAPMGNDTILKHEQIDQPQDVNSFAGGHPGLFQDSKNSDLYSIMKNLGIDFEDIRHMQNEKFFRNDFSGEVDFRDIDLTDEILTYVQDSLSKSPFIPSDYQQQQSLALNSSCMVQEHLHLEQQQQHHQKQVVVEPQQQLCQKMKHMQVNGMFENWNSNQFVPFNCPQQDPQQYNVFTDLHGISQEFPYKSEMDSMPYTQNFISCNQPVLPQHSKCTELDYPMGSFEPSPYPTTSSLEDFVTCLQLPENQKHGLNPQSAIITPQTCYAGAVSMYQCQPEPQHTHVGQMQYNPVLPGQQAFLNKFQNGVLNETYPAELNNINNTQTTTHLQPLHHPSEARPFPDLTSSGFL
Chain of Aromatase (Homo sapiens) (P11511 whole entry, looked up): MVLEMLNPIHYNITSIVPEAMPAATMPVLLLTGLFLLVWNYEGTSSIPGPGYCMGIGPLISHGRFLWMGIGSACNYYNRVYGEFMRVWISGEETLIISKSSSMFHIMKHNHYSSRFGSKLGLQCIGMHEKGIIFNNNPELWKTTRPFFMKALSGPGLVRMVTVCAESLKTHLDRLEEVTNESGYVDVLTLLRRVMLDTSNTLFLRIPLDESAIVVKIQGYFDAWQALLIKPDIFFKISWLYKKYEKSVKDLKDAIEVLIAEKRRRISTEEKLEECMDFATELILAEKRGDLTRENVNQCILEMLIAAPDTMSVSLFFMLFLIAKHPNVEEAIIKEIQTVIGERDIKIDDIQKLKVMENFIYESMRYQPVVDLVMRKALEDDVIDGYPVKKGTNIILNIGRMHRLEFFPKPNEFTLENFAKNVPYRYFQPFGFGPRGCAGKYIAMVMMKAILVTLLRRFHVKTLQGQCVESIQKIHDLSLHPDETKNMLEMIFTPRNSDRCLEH
Chain of Peroxisome proliferator-activated receptor gamma (Homo sapiens) (P37231 whole entry, looked up): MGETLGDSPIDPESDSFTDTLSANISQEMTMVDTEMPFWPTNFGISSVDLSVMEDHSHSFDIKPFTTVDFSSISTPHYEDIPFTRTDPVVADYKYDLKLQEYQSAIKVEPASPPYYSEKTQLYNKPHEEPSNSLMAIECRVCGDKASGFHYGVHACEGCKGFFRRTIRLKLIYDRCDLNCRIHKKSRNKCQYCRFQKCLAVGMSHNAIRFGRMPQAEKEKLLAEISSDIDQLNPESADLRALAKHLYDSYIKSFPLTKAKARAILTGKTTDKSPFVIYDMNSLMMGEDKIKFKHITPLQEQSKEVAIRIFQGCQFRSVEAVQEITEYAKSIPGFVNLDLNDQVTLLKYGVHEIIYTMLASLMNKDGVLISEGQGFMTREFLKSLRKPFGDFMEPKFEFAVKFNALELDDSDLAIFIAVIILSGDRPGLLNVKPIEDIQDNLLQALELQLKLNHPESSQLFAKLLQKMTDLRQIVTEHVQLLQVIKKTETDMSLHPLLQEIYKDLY
Chain of Estrogen receptor (Homo sapiens) (P03372 whole entry, looked up): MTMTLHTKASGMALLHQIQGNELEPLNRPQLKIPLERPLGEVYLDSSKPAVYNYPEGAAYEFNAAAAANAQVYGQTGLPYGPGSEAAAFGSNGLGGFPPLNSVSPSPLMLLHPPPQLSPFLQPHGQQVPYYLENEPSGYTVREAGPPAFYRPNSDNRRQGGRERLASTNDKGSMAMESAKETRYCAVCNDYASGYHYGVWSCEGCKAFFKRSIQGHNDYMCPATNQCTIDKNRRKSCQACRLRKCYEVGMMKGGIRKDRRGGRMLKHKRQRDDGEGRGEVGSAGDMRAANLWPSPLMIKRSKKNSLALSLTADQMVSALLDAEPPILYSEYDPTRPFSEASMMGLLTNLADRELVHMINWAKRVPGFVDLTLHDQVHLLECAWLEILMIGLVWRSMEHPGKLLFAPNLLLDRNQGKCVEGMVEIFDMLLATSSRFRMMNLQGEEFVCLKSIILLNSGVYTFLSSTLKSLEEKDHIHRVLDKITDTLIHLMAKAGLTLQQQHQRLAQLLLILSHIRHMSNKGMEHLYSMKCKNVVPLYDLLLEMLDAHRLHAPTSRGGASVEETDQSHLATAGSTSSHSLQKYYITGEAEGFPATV

`Cc1cc(C(C)(C)C)c(O)c(C(C)(C)C)c1`: the Potency result (in [1]; in assay [2]; in [3]; in the assay with Aromatase (Homo sapiens); in assay [4]; in [5]) was “inactive” in each case. For the same compound, the Potency result in assay [6], in assay [7], in assay [8], in assay [9], in assay [10] and in [11] was “inactive” in each case. Further, the Potency result in assay [12] and in assay [13] was “inactive” throughout. For the same compound, the Potency in [14] was 43.8 µM (active) and inactive.

As to `COC(=O)[C@H]1[C@H]2C[C@@H]3c4[nH]c5cc(OC)ccc5c4CCN3C[C@H]2C[C@@H](OC(=O)c2cc(OC)c(OC)c(OC)c2)[C@@H]1OC`, the Potency in assay [15] is 11.9 µM (active) and 21.6 µM (active) and 39.7 µM (active); with Aromatase (Homo sapiens), 16.8 µM (active) and 27.3 µM (active) and 56 µM (active); in assay [5] it was 68.5 µM (active) and 39.7 µM (active); in assay [14], 17.9 µM (active). For the same compound, the Potency entry in assay [2], in assay [3], in assay [4], in [6], in assay [9] and in [11] was “inactive” throughout. The Potency entry in assay [12] and in [13] was “inactive” in each case.

On to `O=C1Nc2ccccc2C1(c1ccc(O)cc1)c1ccc(O)cc1`, for which the Potency entry (in [1]; in assay [2]; in [17]; in the assay with Aromatase (Homo sapiens); in [5]; in assay [9]) was “inactive” in each case. The Potency entry in assay [11], in [12], in [13] and in assay [14] was “inactive” throughout. In addition, the results for the Potency in [16] and in assay [3] were 49 µM [inconclusive] (active) and 969 nM (active), respectively.

On to `CCN(CC)c1ccc2c(C)cc(=O)oc2c1`, for which the Potency result (in assay [1]; in assay [18]; in assay [19]; with Aromatase (Homo sapiens); in [9]; in assay [11]) was “inactive” each time. The Potency result in assay [12] and in assay [14] was “inactive” each time. In addition, the Potency in assay [2] was 49.4 µM (active) and inactive; in [13] it was 31.1 µM (active).

Take `CN(C)c1ccc2nc3ccc(=[N+](C)C)cc-3sc2c1`: the Potency entry in assay [1], in assay [16], in assay [2], in [7] and in assay [9] was “inactive” throughout. In addition, the Potency in assay [3] is 18.8 µM (active) and 23.4 µM (active) and 54.5 µM (active); in [4], 23.7 µM (active) and 13.1 µM (active); in assay [6], 9.44 µM (active) and 16.6 µM (active) and 27.3 µM (active); in [11], 11.7 µM (active) and 9.69 µM (active) and 11.9 µM (active); in assay [12], “inactive and 54.9 µM (active)”; in assay [14], 9.39 µM (active) and 49 µM (active).

Turning to `[Cl][In]([Cl])[Cl]`, the Potency entry in assay [1], in assay [16], in assay [2], in [17], in assay [19] and in [3] was “inactive” in each case. In addition, the Potency result (in the assay with Aromatase (Homo sapiens); in [4]; in [5]; in assay [6]; in assay [11]; in assay [12]) was “inactive” throughout. In assay [14], the Potency result was “inactive”.

For `CCn1c2ccccc2c2cc(N)ccc21`, the Potency entry in assay [1], in [16], in [2], in [18], in assay [19] and in [3] was “inactive” throughout. Further, the Potency entry (with Aromatase (Homo sapiens); in assay [4]; in assay [6]; in assay [7]; in [9]; in assay [10]) was “inactive” each time. For the same compound, the Potency result in [11], in assay [12] and in [14] was “inactive” each time. The Potency is 48.5 µM [inconclusive] (active) and inactive in assay [17]; 9.59 µM (active) and 9.69 µM (active) and 3.06 µM (active) in [5].

Regarding `CCC(C)(C)C(=O)O[C@H]1C[C@@H](C)C=C2C=C[C@H](C)[C@H](CC[C@@H]3C[C@@H](O)CC(=O)O3)[C@H]21`, the Potency entry (in assay [1]; in assay [16]; in [2]; in assay [17]; in assay [3]; with Aromatase (Homo sapiens)) was “inactive” throughout. Moreover, the Potency result in [4], in [5], in [6], in assay [7], in assay [9] and in assay [11] was “inactive” throughout. Further, the Potency in assay [18] was 12.7 µM (active) and inactive; in assay [12] it was 54.9 µM (active).

As for `C1COC(NC(C2CC2)C2CC2)=N1`, the Potency entry in assay [1], in [16], in [2], in [17], in assay [19] and in assay [3] was “inactive” throughout. For the same compound, the Potency result (with Aromatase (Homo sapiens); in assay [4]; in assay [5]; in assay [6]; in assay [7]; in [9]) was “inactive” each time. The Potency result in assay [10], in [11], in [12], in [13] and in assay [14] was “inactive” in each case.

With `CCCCC/C=C/CC1CC(=O)OC1=O` (configuration not stated), the Potency entry in assay [1], in assay [16], in assay [2], in assay [17], in [18] and in [19] was “inactive” each time. Further, the Potency result (in assay [3]; with Aromatase (Homo sapiens); in assay [4]; in assay [5]; in [6]; in assay [7]) was “inactive” throughout. Further, the Potency entry in [9], in [10], in [12], in assay [13] and in [14] was “inactive” throughout.

Consider `CNCCC(Oc1ccc(C(F)(F)F)cc1)c1ccccc1` (configuration not stated), for which the Potency in [15] was 11.9 µM (active) and 15.2 µM (active); in [2], “inactive and 48.4 µM (active)”; with Aromatase (Homo sapiens), 47.9 µM (active); in assay [4], “inactive and 47.9 µM (active)”; in [6], “inactive and 60.3 µM (active)”; in assay [9], 48.4 µM (active). In addition, the Potency is 17 µM (active) in [11]; 27.2 µM (active) and 29.8 µM (active) in assay [14]. For the same compound, the Potency result in [3] and in assay [5] was “inactive” each time.

On to `CCCCC(CC)COC(=O)CC(C(=O)OCC(CC)CCCC)S(=O)(=O)O` (configuration not stated), for which the Potency entry (in assay [1]; in [17]; in assay [19]; in assay [3]; in the assay with Aromatase (Homo sapiens); in [4]) was “inactive” in each case. The Potency result in assay [5], in [6] and in assay [7] was “inactive” each time. Also, the Potency is 21.3 µM [inhibitor] (active) and 54.9 µM [inhibitor] (active) in assay [16]; 47.1 µM (active) and inactive in assay [2]; “inactive and 15 µM (active)” in assay [18]; 58.8 µM (active) and 54.5 µM (active) in [11]; 52.9 µM (active) in [12]; 37.4 µM (active) and 24.5 µM (active) in assay [14].

For the compound `Cc1cc(OCCOCC[N+](C)(C)Cc2ccccc2)ccc1C(C)(C)CC(C)(C)C`, the Potency result in assay [1], in assay [17], in assay [3], in [5] and in assay [7] was “inactive” each time. The Potency in assay [2] is 15.1 µM (active) and 6.13 µM (active); in [19] it was 26.6 µM (active); with Aromatase (Homo sapiens), 21.1 µM (active) and 30.5 µM (active); in assay [4] it was 26.6 µM (active) and 60.8 µM (active); in assay [6] it was 29.8 µM (active) and 60.8 µM (active); in assay [9], 15.4 µM (active) and 29.8 µM (active). Moreover, the Potency is 19.2 µM (active) and 29.8 µM (active) in assay [11]; 38.7 µM (active) in assay [12]; 21.7 µM (active) and 11.9 µM (active) in [14].
